Source: PubChem BioAssay (National Center for Advancing Translational Sciences (NCATS))
HepG2 tox = counter-screen for TGF-b inhibitors: cytotoxicity in HepG2 cells. HepG2 CAGA-GFP viability, ATP luminescence, 18 h. Potency, µM (doses to about 46.1 µM), without a hit: top-dose activity change, negative = cytotoxicity, usual class: cytotoxic. actives 0.76% (n = 410,000)
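HepG2 CAGA-GFP cells (1000/well, DMEM with 1% FBS) received compound, then TGF-beta at 500 pg/mL final, and were incubated 18 hours at 37 degrees C. Viability was read by CellTiter-Glo luminescence. Media-only wells were set as complete cell-killing and DMSO as no toxicity.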
GLP-1R inv ag = inverse agonists of human GLP-1 receptor; P43220; HEK293 GLP-1R CRE-luciferase, luminescence, 24 h; GLP-1R form is constitutively active; Potency, µM (titrated, usually from 38.3 µM), for inactives: top-dose activity change, negative = inhibition, actives largely listed as inhibitors; actives 1.6% (n = 410,000); AID 624417; also: % is scaled to controls: 0 for no effect and ±100 for the full control effect; nearly all actives have a fitted effect of over 55% in size
Target sequence (P43220 whole entry, looked up): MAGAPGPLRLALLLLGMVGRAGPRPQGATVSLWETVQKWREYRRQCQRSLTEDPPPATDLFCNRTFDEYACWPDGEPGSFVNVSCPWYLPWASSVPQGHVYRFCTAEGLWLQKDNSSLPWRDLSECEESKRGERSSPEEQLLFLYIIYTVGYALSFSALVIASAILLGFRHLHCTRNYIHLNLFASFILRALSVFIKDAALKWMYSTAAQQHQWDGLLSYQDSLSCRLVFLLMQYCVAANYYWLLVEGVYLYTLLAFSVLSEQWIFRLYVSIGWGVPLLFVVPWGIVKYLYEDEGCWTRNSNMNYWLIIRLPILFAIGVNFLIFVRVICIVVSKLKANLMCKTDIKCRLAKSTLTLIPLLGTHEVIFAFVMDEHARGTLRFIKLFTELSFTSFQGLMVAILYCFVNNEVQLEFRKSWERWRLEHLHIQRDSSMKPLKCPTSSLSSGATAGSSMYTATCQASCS
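Cells are plated, allowed 12 hours at 37 deg C, then treated with compounds for 24 hr before luciferase detection reagent is added and luminescence is read after 12 min at room temperature. The HEK293 line carries constitutively active GLP-1R with a cAMP-responsive reporter.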
GLP-1R agonist = agonists of human GLP-1 receptor; HEK293 GLP-1R CRE-luciferase, luminescence, 4-6 h; cells express a hypersensitive GLP-1R form; Potency, µM (series often up to 45.6 µM), for the others: at the top dose activation, usual class: activators; actives 0.007% (n = 380,000); AID 624172; also: % of control where 0% means no effect
ATXN2 expr inh = inhibitors of ATXN2 expression; Potency, µM (series often up to 57 µM), without a hit: at the highest dose activity change, negative = inhibition, most hits filed as inhibitors; actives 0.72% (n = 360,000); HEK-293 ATXN2-luciferase reporter, luminescence, 24 h; also: % is scaled to controls: 0 for no effect and ±100 for the full control effect; nearly all actives have a fitted effect of over 55% in size
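ATXN2-luciferase reporter cells (luciferase flanked by upstream and downstream ATXN2 gene portions) were treated 24 h at 37 °C with compounds at up to 57 uM. SteadyGlo luminescence gave expression; GF-AFC fluorescence gave viability.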
S2 tox = viability counter-screen for ATXN expression inhibitors. S2 cells (HEK-293 line with an ATXN2-luciferase reporter) viability, CellTiter-Fluor protease fluorescence, 24 h. Potency, µM (titrated, usually from 56.7 µM), most hits filed as cytotoxic. actives 0.49% (n = 400,000). AID 651635; also: nearly all actives have a fitted effect of over 40% in size
TGFb inhibitor = blocks TGF-b signaling; Potency, µM (doses to about 46.1 µM), for the others: top-dose activity, negative = inhibition, actives largely listed as inhibitors; AID 588855; HepG2 CAGA-GFP TGF-b/SMAD3 reporter, GFP fluorescence, 18 h; TGF-beta stimulated, 500 pg/mL final; actives 1.2% (n = 410,000); also: % is scaled to controls: 0 for no effect and ±100 for the full control effect; nearly all actives have a fitted effect of over 65% in size
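HEPG2 CAGA-GFP reporter cells (1000/well, DMEM with 1% FBS) received compounds, then recombinant TGF-beta at 500 pg/mL final for 18 hours at 37 degrees C. Per-cell GFP summed per well was normalised to unstimulated and stimulated DMSO controls before curve fitting.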
* marks the source's active call; other numbers are inactive results; [ ] = another dose, or the depositor's remark. This is a sample that favours compounds with a hit; in the whole collection about 3.7% have one here. Calls follow the shape of the dose curve; as a rule, active = well fitted curve in the direction sought with a large enough effect; inconclusive = small, poorly fitted or top-dose-only effect, or another doubt; inactive = no such curve, though single readings can be large; an effect the other way counts as inactive or inconclusive. Potency is read from the fitted curve at half-maximal effect.

Screening Cc1ccc(-c2cc(C(F)(F)F)n3nc(C(=O)Nc4sc5c(c4C#N)CCC(C)C5)cc3n2)cc1 (stereo not given) returned HepG2 tox 6%, GLP-1R inv ag -1%, ATXN2 expr inh 4%, S2 tox inactive and TGFb inhibitor -15%.
Screening Cc1ccccc1-n1ncc2c(SCC(=O)NCc3cccs3)ncnc21 returned HepG2 tox -5%, GLP-1R inv ag 10µM*, GLP-1R agonist 1%, ATXN2 expr inh 0%, S2 tox inactive and TGFb inhibitor inconclusive.
O=C(CCCSc1nc2ccccc2[nH]1)N1CCN(c2ccccc2)CC1 was read as HepG2 tox -19%, GLP-1R inv ag -3%, GLP-1R agonist -9%, ATXN2 expr inh 2%, S2 tox inactive and TGFb inhibitor -15%.
`CCOC(=O)N1CCN(C(=O)CSc2nc3c([nH]c4ccccc43)c(=O)n2C)CC1` gave HepG2 tox -75%, GLP-1R inv ag 3%, GLP-1R agonist 2%, ATXN2 expr inh 3%, S2 tox inactive and TGFb inhibitor 13µM*.
O=C(c1cccc(Cl)c1)c1nn(-c2ccccc2)c(=O)cc1C(F)(F)F was read as HepG2 tox 9%, GLP-1R inv ag inconclusive, GLP-1R agonist 1%, ATXN2 expr inh 25µM*, S2 tox inconclusive and TGFb inhibitor -9%.
Screening O=C(Nc1ccc(N2CCN(C(=O)c3ccco3)CC2)c(Cl)c1)c1cc2ccccc2o1 returned HepG2 tox -13%, GLP-1R inv ag inconclusive, GLP-1R agonist -17%, ATXN2 expr inh 20µM* and TGFb inhibitor 1%.
`C#CCOCCOCCOCCNc1nc(N2CCN(C(=O)CCCCCCCCCCNC(=O)[C@H]([C@@H](C)CC)n3cc(CCCCCN)nn3)CC2)nc(N2CCN(C(=O)CCCCCCCCCCNC(=O)[C@H](CO)n3cc(CCCCCN)nn3)CC2)n1` gave HepG2 tox 14µM*, GLP-1R inv ag 2%, GLP-1R agonist 6%, ATXN2 expr inh inconclusive, S2 tox 22µM* and TGFb inhibitor inconclusive.
CCCCN(CCCC)c1ccc(/C=C2\C=Cc3ccccc32)cc1 was read as HepG2 tox -10% and TGFb inhibitor 4%.
`COc1ccc(/C=C\C(=O)NCC(=O)N/N=C/c2ccc(O)cc2O)cc1` gave HepG2 tox -3%, GLP-1R inv ag inconclusive, GLP-1R agonist -3%, S2 tox inconclusive and TGFb inhibitor -7%.
`COc1ccc(C2(O)CCN(CC(=O)Nc3nc(-c4ccccc4)cs3)CC2)cc1` gave HepG2 tox -13%, GLP-1R inv ag 7.1µM*, GLP-1R agonist -1%, ATXN2 expr inh -3%[11.3 µM], S2 tox inconclusive and TGFb inhibitor inconclusive.
COc1ccc(/C=N/NC(=O)CCSc2nc3ccccc3s2)cc1OC was read as HepG2 tox 3%, GLP-1R inv ag 2%, GLP-1R agonist inconclusive, ATXN2 expr inh -13%, S2 tox inactive and TGFb inhibitor 0%.
COc1ccc(C2C=C(c3ccc(Cl)cc3)Nc3nc(-c4ccc(Cl)cc4)nn32)cc1 (stereo not given) was read as HepG2 tox -11%, GLP-1R inv ag inconclusive, ATXN2 expr inh inconclusive, S2 tox inconclusive and TGFb inhibitor 4%.
Screening Cc1ccsc1CCN1C(=O)N(c2ccccc2)C(=O)C1CC(=O)Nc1ccc(Cl)cc1 (stereo not given) returned HepG2 tox -32%, GLP-1R inv ag 10µM*, ATXN2 expr inh inconclusive, S2 tox inconclusive and TGFb inhibitor inconclusive.
Screening CC1(C(=O)Nc2ccc3c(c2)OCO3)CCN1C(=O)CCc1ccc(Cl)cc1Cl (stereo not given) returned HepG2 tox -18%, GLP-1R inv ag inconclusive, GLP-1R agonist 13%, ATXN2 expr inh -7%, S2 tox 28µM* and TGFb inhibitor -3%.
For Cc1ccnc(Nc2nc3ccccc3o2)n1 the results were HepG2 tox -58%, GLP-1R inv ag 2.5µM*, GLP-1R agonist -6%, ATXN2 expr inh inconclusive, S2 tox inactive and TGFb inhibitor -11%.
Screening COc1ccc(S(=O)(=O)c2c(Nc3ccccc3F)sc(C(=O)c3cccc(OC)c3)c2N)cc1 returned HepG2 tox -17%, GLP-1R inv ag inconclusive and TGFb inhibitor -6%.
COc1ccc(Cc2c(-c3ccco3)nc3ccc(Cl)cn23)c(C)c1 was read as HepG2 tox -47%, GLP-1R inv ag 7%, GLP-1R agonist -1%, ATXN2 expr inh -8%, S2 tox inactive and TGFb inhibitor 22µM*.
Screening Cc1ccc(C)c(Cn2c(-c3cccs3)nc3ccccc32)c1 returned HepG2 tox -6%, GLP-1R inv ag inconclusive, ATXN2 expr inh inconclusive, S2 tox inconclusive and TGFb inhibitor inconclusive.
`O=C(NC1CCCCC1)N(CCO)Cc1cc2cc3c(cc2[nH]c1=O)OCCO3` gave HepG2 tox -3%, GLP-1R inv ag 0%, GLP-1R agonist 6% and TGFb inhibitor 0%.
For Clc1ccc(CCNC(c2nnc(-c3ccccc3)o2)c2ccccc2Cl)cc1 (stereo not given) the results were HepG2 tox -16%, GLP-1R inv ag inconclusive, ATXN2 expr inh -9%, S2 tox inactive and TGFb inhibitor inconclusive.
COc1cccc(CNC(=O)c2c(OC)cc(=O)n3c2CCN(C(=O)c2ccc(Cl)cc2)CC3)c1 was read as S2 tox inactive.
For CCC(=O)N1CCc2cc(Br)cc(S(=O)(=O)NCCc3cccc(C)c3)c21 the results were HepG2 tox -17%, GLP-1R inv ag -16% and TGFb inhibitor 11µM*.
For CC(=O)OCON[N+]([O-])=NC1CCCCC1 the results were HepG2 tox -6% and TGFb inhibitor -7%.
Screening CCOc1ccc(-n2cc(C(=O)N3CCC(C)CC3)c3cc(OC)c(OC)cc3c2=O)cc1 returned HepG2 tox -36%, GLP-1R inv ag inconclusive, GLP-1R agonist 23%, ATXN2 expr inh 1%, S2 tox inactive and TGFb inhibitor 13µM*.
`CC1CCCCN1CCNC(=O)c1ccc2c(=O)n(Cc3ccc(Cl)cc3)c(=S)[nH]c2c1` (stereo not given) gave HepG2 tox 13µM*, GLP-1R inv ag inconclusive, GLP-1R agonist 6%, ATXN2 expr inh inconclusive, S2 tox inactive and TGFb inhibitor inconclusive.
